This passage reports Potency and outcome results from PubChem BioAssay (NCATS).

The structures appear in SMILES notation. Records with an inconclusive call do not appear. Calls of active or inactive are those of the source. Unless noted, calls come from the whole dose curve; as a rule, active = well fitted curve in the direction sought with a large enough effect; inconclusive = small, poorly fitted or top-dose-only effect, or another doubt; inactive = no such curve, though single readings can be large; an effect the other way counts as inactive or inconclusive.

Assay [1] has as its target ATP-dependent DNA helicase Q1 (Homo sapiens) (UniProt P46063). The assay is described as follows: qHTS Validation Assay for Inhibitors of RecQ-Like Dna Helicase 1 (RECQ1) (AID 2353). In a few lines:
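RECQ1T1 50 nM; forked duplex (20 bp + 30-nt ss tails) 200 nM, ATP 2 mM final; pH 8.0, 2 mM MgCl2, 2.5 ug/ml poly(dI-dC); 15 min compound preincubation; discontinuous kinetic read over 2 h at RT.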
(Quantitative high-throughput screening tests each substance at several concentrations.)

In assay [2] the target is RecQ-like DNA helicase BLM (Homo sapiens) (UniProt P54132). The assay is described as follows: qHTS Validation Assay for Inhibitors of Bloom's syndrome helicase (BLM) (AID 2364). In a few lines: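 50 nM BLM preincubated 15 min at room temperature with compound in pH 8.0 Tris buffer containing 2.5 ug/ml poly(dI-dC); started with 200 nM TAMRA/BHQ-2 forked duplex and 2 mM ATP (final). Unwinding read as TAMRA fluorescence increase, two reads 2 h apart.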
Sequence of RecQ-like DNA helicase BLM (Homo sapiens) (P54132 whole entry, looked up): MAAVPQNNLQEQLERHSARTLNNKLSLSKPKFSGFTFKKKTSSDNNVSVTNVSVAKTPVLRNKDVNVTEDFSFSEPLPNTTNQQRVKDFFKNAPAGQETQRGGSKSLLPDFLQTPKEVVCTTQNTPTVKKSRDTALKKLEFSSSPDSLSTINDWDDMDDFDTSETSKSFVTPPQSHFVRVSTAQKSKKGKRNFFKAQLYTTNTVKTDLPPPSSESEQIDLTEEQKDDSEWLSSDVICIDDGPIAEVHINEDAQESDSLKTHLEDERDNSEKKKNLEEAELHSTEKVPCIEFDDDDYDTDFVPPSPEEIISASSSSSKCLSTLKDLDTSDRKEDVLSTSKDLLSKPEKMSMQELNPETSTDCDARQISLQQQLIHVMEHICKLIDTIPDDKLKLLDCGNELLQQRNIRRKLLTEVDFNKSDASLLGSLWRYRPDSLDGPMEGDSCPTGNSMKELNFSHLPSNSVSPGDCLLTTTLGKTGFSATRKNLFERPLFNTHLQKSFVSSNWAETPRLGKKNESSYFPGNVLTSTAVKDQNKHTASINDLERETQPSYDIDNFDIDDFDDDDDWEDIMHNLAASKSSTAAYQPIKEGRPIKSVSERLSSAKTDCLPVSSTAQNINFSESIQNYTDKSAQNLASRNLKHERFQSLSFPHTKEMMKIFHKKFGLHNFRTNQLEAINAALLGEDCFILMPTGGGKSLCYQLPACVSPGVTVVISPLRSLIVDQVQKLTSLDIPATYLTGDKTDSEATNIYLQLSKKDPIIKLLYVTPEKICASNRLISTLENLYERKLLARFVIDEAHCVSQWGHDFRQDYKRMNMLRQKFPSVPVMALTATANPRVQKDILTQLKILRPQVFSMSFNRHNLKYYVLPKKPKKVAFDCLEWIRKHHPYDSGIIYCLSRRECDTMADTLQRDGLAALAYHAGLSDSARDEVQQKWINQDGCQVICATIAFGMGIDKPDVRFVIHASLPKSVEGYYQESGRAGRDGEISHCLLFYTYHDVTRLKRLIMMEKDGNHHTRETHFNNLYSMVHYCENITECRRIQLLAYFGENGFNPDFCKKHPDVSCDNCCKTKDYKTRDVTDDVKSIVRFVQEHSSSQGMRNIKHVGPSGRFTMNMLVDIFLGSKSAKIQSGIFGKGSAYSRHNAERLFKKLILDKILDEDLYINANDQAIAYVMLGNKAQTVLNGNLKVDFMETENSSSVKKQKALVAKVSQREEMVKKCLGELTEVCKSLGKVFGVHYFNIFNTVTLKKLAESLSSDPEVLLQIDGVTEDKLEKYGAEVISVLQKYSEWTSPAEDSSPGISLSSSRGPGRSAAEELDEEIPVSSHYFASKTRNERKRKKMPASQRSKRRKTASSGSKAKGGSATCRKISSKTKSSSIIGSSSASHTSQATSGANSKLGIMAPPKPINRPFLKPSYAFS

The nature of assay [3]: Cytometric Cell-Based qHTS for Inhibitors of the mTORC1 Signaling Pathway in MEF (Tsc2-/-, p53-/-) Cells (AID 2660).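 Note: Tsc2 and p53 null MEFs carrying empty vector with compound for 24 h; percent of cells above a phospho-rpS6 to PI ratio cutoff in each well; series mostly up to about 38 µM.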 In a few lines:
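Immunofluorescence qHTS of rpS6 Ser235/236 phosphorylation: MEFs (Tsc2-/-, p53-/-) treated 24 h, 37 C, in DMEM + 10% FBS. Alexa-488 signal normalized to PI count, referenced to rapamycin (7.5 nM) and DMSO; PI cell number recorded for viability.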

Assay [4] can be described thus: High Content Imaging Cell-Based qHTS for Inhibitors of the mTORC1 Signaling Pathway in MEF (Tsc2-/-, p53-/-) Cells (AID 2666).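 Note: percent of cells scored positive for phospho-rpS6 Ser235/236 immunostaining by imaging.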 Note: potency is the fitted concentration of half-maximal effect. The procedure, abridged: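 MEF Tsc2-/- p53-/- (empty vector), DMEM/10% FBS; cpd 24 h 37 °C; PFA fix, Alexa-488 p-rpS6 S235/236 Ab, Hoechst; imaged; rapamycin-defined inhibition; % positive cells/well.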
Assay [5] in a line: High Content Imaging Cell-Based qHTS for Inhibitors of the mTORC1 Signaling Pathway in MEF Cells (AID 2667). Note: potency is the fitted concentration of half-maximal effect. In a few lines: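 Read-out is the share of phospho-rpS6-positive cells per well, from Hoechst-normalized Alexa-488 Ser235/236 staining imaged on IN Cell. Cells: WT Tsc2-expressing Tsc2-/-, p53-/- MEFs exposed to compound for 24 hrs.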
A short description of assay [6]: Cytometry Cell-Based qHTS for Inhibitors of the mTORC1 Signaling Pathway in MEF cells (AID 2668).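 Note: Tsc2-/- p53-/- mouse embryonic fibroblasts stably re-expressing wild-type Tsc2; percent cells positive for phospho-rpS6 Ser235/236 relative to propidium iodide stain; series mostly up to about 38 µM.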 In a few lines: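 Read-out: phospho-rpS6 Ser235/236 immunofluorescence normalized to propidium iodide intensity, scored as % active cells against a rapamycin (7.5 nM) threshold. Cells: Tsc2-/-, p53-/- MEFs stably expressing WT Tsc2, compound-treated 24 hrs at 37 degree Celsius.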

The nature of assay [7]: Validation screen for small molecules that induce DNA re-replication in MCF 10A normal breast cells (AID 463097). Note: nearly all actives have a fitted effect of over 60% in size. Note: potency is the fitted concentration of half-maximal effect. In a few lines:
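250 MCF 10A cells/well; compound pin-transferred; 48 hr, 37 C, 5% CO2; Hoechst 40 min; imaged 405/500-530 nm. Hits = more high-intensity nuclei.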

The target in assay [8] is Ubiquitin carboxyl-terminal hydrolase 2 (Homo sapiens) (UniProt O75604). The assay is described as follows: qHTS Validation Assay for Inhibitors of Ubiquitin-specific Protease USP2a Using CHOP2 as the Reporter (AID 463106). The procedure, abridged: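 Fluorescence read-out at Ex 485nm/Em 531nm after 60min RT, following addition of 25nM Ub-CHOP2 plus 25nM reporter substrate to USP2 core (10nM) pretreated 30min with compound. Data normalized to NEM full inhibition; concentration-response curves fitted.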
Sequence of Ubiquitin carboxyl-terminal hydrolase 2 (Homo sapiens) (O75604 whole entry, looked up): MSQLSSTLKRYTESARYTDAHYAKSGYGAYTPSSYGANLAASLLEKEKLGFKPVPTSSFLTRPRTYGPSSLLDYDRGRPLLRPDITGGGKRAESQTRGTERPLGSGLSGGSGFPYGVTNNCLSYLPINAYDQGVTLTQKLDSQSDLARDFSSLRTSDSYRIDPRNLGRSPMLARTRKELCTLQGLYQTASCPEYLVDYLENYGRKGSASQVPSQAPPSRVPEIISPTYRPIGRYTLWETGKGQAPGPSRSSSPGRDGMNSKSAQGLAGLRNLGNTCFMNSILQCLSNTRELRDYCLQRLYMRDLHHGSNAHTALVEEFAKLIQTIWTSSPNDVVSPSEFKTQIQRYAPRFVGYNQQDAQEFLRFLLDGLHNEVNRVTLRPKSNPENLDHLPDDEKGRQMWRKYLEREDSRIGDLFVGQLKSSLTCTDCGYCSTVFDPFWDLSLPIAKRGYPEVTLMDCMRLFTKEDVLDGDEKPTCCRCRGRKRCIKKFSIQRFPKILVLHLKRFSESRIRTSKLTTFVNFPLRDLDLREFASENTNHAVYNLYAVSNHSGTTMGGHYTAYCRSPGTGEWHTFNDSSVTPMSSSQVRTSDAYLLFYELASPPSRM

Assay [9] has as its target DNA polymerase III PolC-type (Bacillus subtilis (strain 168)) (UniProt P13267). The assay is described as follows: qHTS Validation Assay for the Inhibitors of DNA Replication in Gram-Positive Bacteria (AID 485295).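 Note: reconstituted holoenzyme with PolC plus beta clamp SSB and primase; PicoGreen fluorescence of double-stranded DNA made on primed circular M13 template; series mostly up to about 57 µM.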 In a few lines: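 PicoGreen fluorescence (ex 480–485/em 535–540 nm) reports dsDNA synthesized on ssM13Gori template with dNTPs/NTPs. Enzyme: holoenzyme rebuilt from purified PolC, beta subunit, SSB and primase. Compound preincubated before substrate addition; RT throughout.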

Assay [10] concerns the target Tumor susceptibility gene 101 protein (Homo sapiens) (UniProt Q99816). The assay is described as follows: qHTS Validation Assay for Iinhibitors of HIV-1 Budding by Blocking the Interaction of PTAP/TSG101 (AID 485342; calls by dose curve). The procedure, abridged:
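FP read-out: FITC-PTAP peptide, 50 nM final, binding Tsg101 binding domain, 10 uM final; 20 min r.t.; 10 mM HEPES pH 7.5, 0.15 M NaCl, 0.01% Tween 20, 3 mM EDTA, 0.1 mM TCEP.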

Assay [11] is described as follows: qHTS Validation Assay to Find Inhibitors of Chronic Active B-Cell Receptor Signaling (AID 485345; active = well fitted curve in the direction sought with a large enough effect in the main read-out, with a control signal flat, not every such curve was filed as active). The procedure, abridged:
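TMD8 ABC-DLBCL cells stably carrying doxycycline-inducible IkappaBalpha–green luciferase fusion plus unfused red luciferase; compounds 46 uM to 3 nM, 4 h at 37C with doxycycline. Corrected green/red luminescence ratio normalized to 10 uM MG-132 and basal cell wells; curves fitted.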

Assay [12] deals with Beta-2 adrenergic receptor (Homo sapiens) (UniProt P07550). The assay is described as follows: qHTS validation assay of beta-arrestin-biased ligands of beta2-adrenergic receptor (AID 485366). The procedure, abridged: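 Agonism was measured as beta-arrestin recruitment to recombinant beta2-AR, releasing tTA to drive luciferase. Cells were exposed for 18 hr at 37 degrees C to a series up to 46 microM. %Activity from corrected luminescence gave concentration-response curves.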
Sequence of Beta-2 adrenergic receptor (Homo sapiens) (P07550 whole entry, looked up): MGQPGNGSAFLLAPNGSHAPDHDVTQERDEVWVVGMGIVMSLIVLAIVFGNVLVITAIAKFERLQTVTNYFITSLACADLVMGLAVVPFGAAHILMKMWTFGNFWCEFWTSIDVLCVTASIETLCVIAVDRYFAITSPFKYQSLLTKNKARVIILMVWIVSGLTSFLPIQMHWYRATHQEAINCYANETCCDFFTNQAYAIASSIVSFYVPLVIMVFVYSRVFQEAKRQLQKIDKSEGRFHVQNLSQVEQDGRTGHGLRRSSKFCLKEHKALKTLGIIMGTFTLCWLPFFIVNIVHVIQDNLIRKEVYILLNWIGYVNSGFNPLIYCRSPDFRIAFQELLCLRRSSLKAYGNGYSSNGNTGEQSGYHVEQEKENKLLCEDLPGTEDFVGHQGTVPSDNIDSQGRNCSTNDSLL

Assay [13] deals with ATP-dependent 6-phosphofructokinase (Trypanosoma brucei brucei) (UniProt O15648). Description: qHTS Validation Assay to Find Inhibitors of T. brucei phosphofructokinase (AID 485368). To be noted: outcome: dose series up to 57.5 µM. In a few lines:
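ADP-Glo luminescence, two-step: residual ATP depleted, then ADP converted to ATP for luciferase. Enzyme 1.25 nM, F6P 0.5 mM, ATP 0.1 mM, pH 8.0 TEA buffer, 45 min RT. Curves fitted and classed by quality and efficacy.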

Assay [14] can be described thus: Quantitative high throughput screen for delayed death inhibitors of the malarial parasite plastid, 96 hour incubation (AID 488745). Note: nearly all actives have a fitted effect of over 70% in size. Note: potency is the fitted concentration of half-maximal effect. The procedure, abridged:
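Decreased firefly luciferase luminescence indicates inhibited growth of reporter-integrated P. falciparum after two generations (96 h, 37 C, 5% CO2). Infected erythrocytes at 0.1% parasitemia, 2% hematocrit, in Albumax-supplemented RPMI 1640.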

A short description of assay [15]: Quantitative high throughput screen for delayed death inhibitors of the malarial parasite plastid, 48 hour incubation (AID 488752). Note: nearly all actives have a fitted effect of over 65% in size. In a few lines: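 One-generation (48 h) growth assay: a decrease in luciferase signal from an integrated reporter in P. falciparum-infected red cells (0.1% parasitemia, 2% hematocrit) after compound exposure at 37 C indicates parasite inhibition.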

The target of assay [16] is Thioredoxin reductase 1, cytoplasmic (Rattus norvegicus) (UniProt O89049). Description: qHTS Assay for Substrates of Mammalian Selenoprotein Thioredoxin Reductase 1 (TrxR1) (AID 488772).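 Note: series mostly up to about 57 µM; a drop in NADPH fluorescence below the no-compound background marks a TrxR1 substrate.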 The procedure, abridged: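 In this dual-purpose format, potential substrates are identified from the first fluorescence read after selenite addition, not from the 8-minute delta. Rat enzyme is preincubated with NADPH and then with compound at ~22 deg C.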
Sequence of Thioredoxin reductase 1, cytoplasmic (Rattus norvegicus) (O89049 whole entry, looked up): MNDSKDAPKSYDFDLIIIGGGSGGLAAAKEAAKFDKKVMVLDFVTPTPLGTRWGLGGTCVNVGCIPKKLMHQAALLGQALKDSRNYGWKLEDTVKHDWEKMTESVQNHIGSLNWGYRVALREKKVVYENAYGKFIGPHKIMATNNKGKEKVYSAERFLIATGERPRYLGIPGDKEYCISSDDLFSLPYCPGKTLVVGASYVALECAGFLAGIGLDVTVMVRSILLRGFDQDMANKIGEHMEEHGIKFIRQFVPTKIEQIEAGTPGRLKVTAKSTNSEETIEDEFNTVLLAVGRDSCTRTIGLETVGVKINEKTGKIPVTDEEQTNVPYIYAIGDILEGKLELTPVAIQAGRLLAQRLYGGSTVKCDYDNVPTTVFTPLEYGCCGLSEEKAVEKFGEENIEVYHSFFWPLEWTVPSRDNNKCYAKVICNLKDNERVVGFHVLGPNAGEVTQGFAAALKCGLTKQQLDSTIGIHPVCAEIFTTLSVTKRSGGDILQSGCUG

For assay [17] the target is unchanged. Description: qHTS Assay for Inhibitors of Mammalian Selenoprotein Thioredoxin Reductase 1 (TrxR1) (AID 488773).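 Note: drop in NADPH fluorescence over an 8 min run after selenite addition; series mostly up to about 57 µM; nearly all actives have a fitted effect of over 40% in size.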 To be noted: Potency: inhibition. The procedure, abridged:
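Inhibition is scored from the loss of NADPH fluorescence between first and last reads of an 8-min kinetic run. Selenite (400 uM) was the substrate, added after 15 min compound preincubation at room temperature.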

Assay [18] addresses Flap endonuclease 1 (Homo sapiens) (UniProt P39748). The assay is described as follows: qHTS Validation Assay for the Inhibitors of Human Flap endonuclease 1 (FEN1) (AID 488816). In a few lines:
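Enzyme reagent 10 nM; cpds pinned; 15 min RT preinc.; substrate 50 nM final; reads t=0 and 15 min; no-enzyme buffer wells as neg. control; normalized data, 4-parameter Hill fit.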

For assay [19], the target named is M-phase phosphoprotein 8 (Homo sapiens) (UniProt Q99549). Description: qHTS Validation Assay for Inhibitors for MPP8 Chromodomain Interactions with Methylated Histone Tails (AID 488949).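 Note: AlphaScreen signal from MPP8 chromodomain bound to biotinylated H3K9me3 peptide; top concentration of the series differs between compounds; nearly all actives have a fitted effect of over 55% in size.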 The procedure, abridged:
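AlphaScreen read-out: streptavidin donor and nickel chelate acceptor beads (final 10 ug/mL), 30 min in the dark at RT. Complex of 50 nM MPP8 and 50 nM b-H3(1-18)K9me3 peptide had been exposed to compounds for 30 min beforehand.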

Sequence of ATP-dependent DNA helicase Q1 (Homo sapiens) (P46063 whole entry, looked up): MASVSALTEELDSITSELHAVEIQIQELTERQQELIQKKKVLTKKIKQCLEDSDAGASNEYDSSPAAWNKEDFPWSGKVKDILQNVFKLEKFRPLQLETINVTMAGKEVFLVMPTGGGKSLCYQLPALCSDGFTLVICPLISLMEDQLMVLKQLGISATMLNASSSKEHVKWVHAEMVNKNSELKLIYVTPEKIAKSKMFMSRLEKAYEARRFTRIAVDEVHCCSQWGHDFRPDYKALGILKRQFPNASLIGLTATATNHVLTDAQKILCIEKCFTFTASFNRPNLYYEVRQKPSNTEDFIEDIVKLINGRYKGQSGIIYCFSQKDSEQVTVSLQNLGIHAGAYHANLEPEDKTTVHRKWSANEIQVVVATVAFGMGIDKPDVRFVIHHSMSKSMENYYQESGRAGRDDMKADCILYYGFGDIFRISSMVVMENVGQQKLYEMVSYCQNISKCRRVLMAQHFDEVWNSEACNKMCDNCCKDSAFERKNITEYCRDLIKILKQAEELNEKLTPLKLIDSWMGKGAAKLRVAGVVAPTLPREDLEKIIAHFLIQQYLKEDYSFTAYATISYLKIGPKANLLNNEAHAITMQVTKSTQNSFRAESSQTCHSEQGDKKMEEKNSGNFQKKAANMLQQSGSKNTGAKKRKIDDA
Sequence of ATP-dependent 6-phosphofructokinase (Trypanosoma brucei brucei) (O15648 whole entry, looked up): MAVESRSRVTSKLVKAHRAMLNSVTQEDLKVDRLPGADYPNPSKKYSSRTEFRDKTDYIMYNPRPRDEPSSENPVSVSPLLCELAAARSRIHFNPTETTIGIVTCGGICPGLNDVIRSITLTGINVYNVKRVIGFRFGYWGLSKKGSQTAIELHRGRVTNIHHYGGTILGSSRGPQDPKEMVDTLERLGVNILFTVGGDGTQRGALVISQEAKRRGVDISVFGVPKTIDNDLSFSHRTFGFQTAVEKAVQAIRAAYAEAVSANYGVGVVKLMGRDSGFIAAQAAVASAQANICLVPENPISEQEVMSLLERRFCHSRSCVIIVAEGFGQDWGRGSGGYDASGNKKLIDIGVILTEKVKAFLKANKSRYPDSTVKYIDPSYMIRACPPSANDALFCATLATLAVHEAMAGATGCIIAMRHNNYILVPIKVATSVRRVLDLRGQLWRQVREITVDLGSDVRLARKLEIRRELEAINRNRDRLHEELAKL
Sequence of Tumor susceptibility gene 101 protein (Homo sapiens) (Q99816 whole entry, looked up, the tested form may be a part): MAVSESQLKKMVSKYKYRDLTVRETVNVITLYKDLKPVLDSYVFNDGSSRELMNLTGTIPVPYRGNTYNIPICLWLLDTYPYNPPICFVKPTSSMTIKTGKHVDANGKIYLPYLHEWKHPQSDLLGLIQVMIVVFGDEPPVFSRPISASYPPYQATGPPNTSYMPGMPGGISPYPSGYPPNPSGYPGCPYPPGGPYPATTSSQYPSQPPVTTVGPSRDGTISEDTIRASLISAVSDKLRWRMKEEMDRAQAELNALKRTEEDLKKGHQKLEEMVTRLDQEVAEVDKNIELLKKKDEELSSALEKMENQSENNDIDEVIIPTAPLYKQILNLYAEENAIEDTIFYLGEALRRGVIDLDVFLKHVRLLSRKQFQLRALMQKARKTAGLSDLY
Sequence of Flap endonuclease 1 (Homo sapiens) (P39748 whole entry, looked up): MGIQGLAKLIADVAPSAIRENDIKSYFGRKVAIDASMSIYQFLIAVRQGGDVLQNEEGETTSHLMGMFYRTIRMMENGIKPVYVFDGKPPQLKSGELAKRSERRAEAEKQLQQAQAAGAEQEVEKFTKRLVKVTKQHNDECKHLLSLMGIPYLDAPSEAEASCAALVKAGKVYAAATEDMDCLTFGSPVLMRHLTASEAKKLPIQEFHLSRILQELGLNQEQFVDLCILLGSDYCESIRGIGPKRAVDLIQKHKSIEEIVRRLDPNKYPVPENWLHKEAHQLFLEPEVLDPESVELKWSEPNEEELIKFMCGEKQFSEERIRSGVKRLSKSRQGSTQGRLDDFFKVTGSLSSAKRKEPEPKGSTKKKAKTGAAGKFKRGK

As for `CN(C)CCN(Cc1cccs1)c1ccccn1`, the Potency entry in assay [1], in assay [2], in assay [4], in assay [5], in [6] and in assay [7] was “inactive” in each case. Moreover, the Potency entry in assay [9], in assay [11], in [14], in assay [15], in assay [17] and in [18] was “inactive” each time. Moreover, the Potency result in [19] was “inactive”. Moreover, the molecule was called inactive in assay [3], in [8], in [10], in assay [12], in assay [13] and in [16].

In the case of `NC1=NCC2c3ccccc3Cc3ccccc3N12` (stereo unspecified), the outcome in [3], in assay [8], in [10], in [13] and in [16] was inactive. Also, the Potency result in assay [4], in assay [5], in [6], in assay [9], in assay [11] and in assay [17] was “inactive” each time. The Potency entry in assay [18] is “inactive”.

In the case of `CC(C)(C)c1ccc(C(=O)CCCN2CCC(OC(c3ccccc3)c3ccccc3)CC2)cc1`, the Potency is 20.7 µM (active) in assay [4] and 4.65 µM (active) in [5]. Moreover, the molecule was called inactive in assay [8], in [10], in [12], in assay [13] and in assay [16]. The Potency result in [9], in assay [11], in assay [17] and in assay [18] was “inactive” each time.

On to `C#CCN(C)CCCOc1ccc(Cl)cc1Cl`, for which the Potency entry in [2], in assay [4], in [5], in assay [6], in assay [7] and in assay [15] was “inactive” throughout. In addition, the Potency result in assay [17] and in assay [18] was “inactive” each time. The call in [3], in assay [8], in assay [10], in assay [12], in assay [13] and in assay [16] was inactive.

For the molecule `NC(=O)c1cn(Cc2c(F)cccc2F)nn1`, the call in assay [3], in assay [8], in assay [10], in assay [12] and in [16] was inactive. The Potency result in [4], in [5], in [6], in assay [9], in assay [11] and in assay [17] was “inactive” each time. For the same molecule, the Potency result in assay [18] is “inactive”.

With `CCOC(=O)C1=C(C)NC(C)=C(C(=O)OC)C1c1cccc(Cl)c1Cl` (stereo unspecified), the Potency result in assay [1], in assay [4], in assay [5], in assay [9], in [17] and in [19] was “inactive” in each case. The outcome in assay [3], in assay [10], in assay [12] and in assay [16] was inactive. Besides, in [7], the Potency is 11.2 µM (active).

For the molecule `Nc1nc(N)c2nc(-c3ccccc3)c(N)nc2n1`, the Potency entry in assay [1], in [2], in assay [4], in assay [5], in assay [9] and in assay [17] was “inactive” each time. Further, the Potency result in [18] and in assay [19] was “inactive” throughout. For the same molecule, the molecule was called inactive in assay [3], in assay [8], in [10] and in assay [16]. For the same molecule, in assay [14], the Potency was 8.28 µM (active).

As for `COC(=O)C1=C(C)NC(C)=C(C(=O)OC(C)(C)CN(C)CCC(c2ccccc2)c2ccccc2)C1c1cccc([N+](=O)[O-])c1` (stereo unspecified), the Potency result in assay [4], in assay [9], in assay [11], in assay [17] and in assay [18] was “inactive” in each case. For the same molecule, the result in [8], in assay [10], in assay [13] and in assay [16] was inactive.
